This is part of a sample that, as a whole, favours compounds with a hit. Of some 79,000 tested, about 15% had one in any assay. Active and inactive are the calls of the source. No stated cut-off is given here; in the data, active means growth inhibition above about 70%; inactive means the rest.
Assay: NCI Yeast Anticancer Drug Screen. Data for the rad50 strain (AID 155);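 further: 0% = growth of vehicle-only cultures of the same strain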
Settings: S. cerevisiae rad50 strain growth inhibition; at 50.0 µM; active compounds read high
Procedure, shortened: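 Vehicle-treated cultures provide the reference for the growth inhibition reported for compound-exposed, repair-deficient yeast.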
In the case of `CCCCCCCC/C=C\CCCCCCCCOC(N)=O`, the growth inhibition is reported as -30.7% (inactive). For `CS(=O)(=O)c1ccc(NN)c([N+](=O)[O-])c1` (tested in a mixture with another compound), the growth inhibition was -25.7% (inactive). With `NC(CCC(=O)OCc1ccccc1)C(=O)OCc1ccccc1` (stereo not drawn) the growth inhibition was -0.95% (inactive). With `O=C(O)c1cc(N=Nc2ccccc2)ccc1O` the growth inhibition was -19.1% (inactive). For `CN1C(=S)c2ccccc2S1(=O)=O`, the growth inhibition was -6.6% (inactive). For `O=C(/C=N/O)Nc1cc(Cl)ccc1Cl`, the growth inhibition was 17.6% (inactive). For `CC1=NOC(=O)C1C(C)(C)C1C(=O)ON=C1C` (stereo not drawn), the growth inhibition was 8.25% (inactive). In the case of `O=C(CCc1ccc(O)cc1)N/N=C/c1cc(Br)ccc1O`, the growth inhibition is reported as -29.6% (inactive). For `Nc1ccc(I)cc1Cl`, the growth inhibition was 15.8% (inactive). In the case of `O=C1Nc2ccccc2CCc2ccccc21`, the growth inhibition is reported as -18.1% (inactive). For `Cc1ccc(-c2noc(CC(=O)c3ccc([N+](=O)[O-])cc3)n2)cc1`, the growth inhibition was 14.4% (inactive). For `S=C1SCN(Cc2ccccc2)CN1Cc1ccccc1`, the growth inhibition was -10.1% (inactive). With `COc1ccc(C(=O)CC2CCCC(CC(=O)c3ccc(OC)cc3)N2C)cc1` (stereo not drawn) the growth inhibition was 5.4% (inactive). For `CCOc1ccc(N=c2ssc(SC)c2-c2ccccc2)cc1`, the growth inhibition was 3.4% (inactive). For `N#C/C(=C/c1ccc(O)c(O)c1)C(N)=O`, the growth inhibition was 23.6% (inactive). With `COc1ccc(-c2cc(=O)c3c(O)cccc3o2)cc1` the growth inhibition was 2.65% (inactive). With `Cc1ccc(N2C(=O)CC(Sc3ccccc3N)C2=O)cc1Cl` (stereo not drawn) the growth inhibition was -15.5% (inactive). In the case of `NC(=O)C(=O)N/N=C/c1ccc2c(c1)CCC2`, the growth inhibition is reported as -2.45% (inactive).
